# In PubChem BioAssay (NCI):
# Compounds without any hit were thinned out: in the full panel of roughly 83,000, 20% have a hit.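 Step 1: grow cells in 96-well plates. Step 2: add test compound at a single concentration. Step 3: incubate 48 h. Step 4: record percent growth.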 Unmarked numbers belong to inactive results. Active and inactive are the calls of the source. Rule for the calls: active = growth percent below 10; inactive = the rest.
# System: HL-60(TB) leukemia
# Test: NCI-60 one-dose screen, 48 h (100 = growth as untreated, 0 = no growth, -100 = all killed)
# Conditions: 10 µM unless noted
row,SMILES,growth
1,COC(=O)c1ccc2[nH]c(O)c(C(=Nc3ccc(N(C)C(=O)CN4CCN(C)CC4)cc3)c3ccc([N+](=O)[O-])cc3)c2c1,11.6%
2,COC(=O)[C@]12CC[C@@H](C)[C@H](C)[C@@H]1C1=CC(=O)[C@@H]3[C@@]4(C)C[C@@H](O)[C@H](O)[C@@]5(C)COC(=C45)C[C@@]3(C)[C@]1(C)CC2,41.9%
3,O=C(Nc1ccc(N2CCNCC2)cc1)c1[nH]ncc1Nc1ncnc2sc3c(c12)CCC3,-49.6% (active)
4,COc1ccc2nc(NC(=O)c3cccnc3Nc3ccc(S(N)(=O)=O)cc3)sc2c1,54.5%
5,COc1cccc2c1C(=O)c1c(O)c3c(c(O)c1C2=O)C[C@@](O)(C(=O)COC(=O)c1ccccc1)C[C@@H]3OC1CC(N)C(O)C(C)O1 (stereo not given in full),-74.8% (active)
6,COc1nc2c(cc1S(=O)(=O)c1ccccc1)CCc1c-2cnn1-c1ccc(Cl)cc1,90.5%
7,COc1ccc(NC(=O)/N=c2\oc3c(OC)cccc3cc2-c2cc3ccccc3[nH]2)cc1,142%
8,Cn1cc(-c2csc(-c3cn(CCO)c4ccc(F)cc34)n2)c2cccnc21,50.2%
9,Cc1cc(Cl)ccc1OC(C)C(=O)Nc1nnc(C2CC2)s1 (stereo not given),108%
10,COC(=O)c1ccc2[nH]c(O)c(C(=Nc3ccc(N(C)C(=O)CN4CCN(C)CC4)cc3)c3ccc(CCO)cc3)c2c1,7.24% (active)
11,COc1cc(-c2nn(-c3cccc(NC(=O)CCN4CCN(c5ccccc5)CC4)c3)cc2-c2ccncc2)ccc1Cl,13%
12,C#C[C@]1(O)CC[C@H]2[C@@H]3CC=C4c5nc(Nc6ccccn6)sc5CC[C@]4(C)[C@H]3CC[C@@]21C,10.6%
13,Cc1nn(-c2ccccc2)c(N)c1N=C1NC(=O)/C(=C/c2ccc(Cl)cc2)S1,74.3%
14,CC(=O)Nc1scc[n+]1Cc1ccccc1,55.3%
15,Cc1ccc(CCCC(=O)O)c(C)c1,98.3%
16,O=C1Nc2ccccc2/C1=C/c1c[nH]c2ccccc12,102%
17,Cn1nnnc1-c1ccc(N)cc1,94.4%
18,CO[C@H]1/C=C/O[C@@]2(C)Oc3c(C)c(O)c4c(c3C2=O)C(=O)C(/C=N/N(c2ccccc2)c2ccccc2)=C(NC(=O)/C(C)=C\C=C\[C@H](C)[C@H](O)[C@@H](C)[C@@H](O)[C@@H](C)[C@H](OC(C)=O)[C@@H]1C)C4=O,-12.5% (active)
19,Nc1nc(Nc2ccccc2SSc2ccccc2Nc2nc(N)nc(C(Cl)(Cl)Cl)n2)nc(C(Cl)(Cl)Cl)n1,11.5%
20,CN1CCC(=C2c3ccccc3C=Cc3ccccc32)CC1,85.1%

row,SMILES,growth
1,O=C(Nc1ccccc1)c1cc2ccccc2s1,61.6%
2,CCc1ccc(C(c2ccc(CC)cc2)C(Cl)(Cl)CCl)cc1,77.2%
3,C[C@@]1(N2C(=O)OC[C@@H]2c2ccccc2)C(=O)N([C@H](CC(=O)N2CCC(N3CCCCC3)CC2)C(=O)NCc2cccc(C(F)(F)F)c2)[C@@H]1/C=C/c1ccccc1,81%
4,COc1ccc2nc3cc(Cl)ccc3c(Nc3ccc(O)cc3)c2c1,44.2%
5,O=C(/C=C\c1ccco1)/C=C/c1ccco1,106%
6,CC(C)NC(=O)OCc1c(COC(=O)NC(C)C)c(-c2ccc(Cl)cc2)n2c1CCC2,43.9%
7,CN1CCN(c2ccc(NC(=O)c3cncnc3Nc3ccc(OCc4cccc(F)c4)c(Cl)c3)cc2)CC1,66.9%
8,c1ccc(CP(Cc2ccccc2)c2ccccc2)cc1,84.2%
9,O=C(C[P+](c1ccccc1)(c1ccccc1)c1ccccc1)c1ccccc1,93.1%
10,CCOC(=O)N[C@H]1CCc2cc(OC)c(OC)c(OC)c2-c2ccc(SC)c(=O)cc21,-28.9% (active)
11,CCOC(=O)C(=O)C=P(c1ccccc1)(c1ccccc1)c1ccccc1,103%
12,COc1cc(C(=O)c2c(-c3ccccc3)oc3c(OC)cccc23)cc(OC)c1O,3.31% (active)
13,COc1c(O)c2c3c(c1OC)-c1ccccc1CC3N(S(=O)(=O)c1ccc(C)cc1)CC2 (stereo not given),5.73% (active)
14,CC(C)Cc1cc(CNC(=O)C2[C@H]3CN(C(=O)c4ccccc4)C[C@@H]23)nn1-c1ccccc1 (stereo not given in full),94.2%
15,CN1c2ccccc2[C@]2(Cc3ccccc3)Cc3ccccc3N[C@H]12,94.7%
16,COc1cc(CCNc2nc3cc(N)cc(N)c3nc2-c2ccccc2)cc(OC)c1,-66.1% (active)
17,Cc1cc(Cl)cc(Cc2cc(Cl)cc(C)c2O)c1O,-27.9% (active)
18,O=C(N/N=c1/ccoc2cccnc12)N1CCN(c2ncccn2)CC1,44.2%
19,COc1ccc(C2CC(c3ccc(Nc4nc(Nc5ccc(F)cc5)nc(Nc5ccc(F)cc5)n4)cc3)=NN2C(C)=O)cc1 (stereo not given),17.1%
20,C=C(C)C(C(=O)OCC)(C(=O)OCC)C(C)C,118%
